Experimental data from PubChem BioAssay.
The source made the active and inactive calls. Unless noted, no rule for the calls is given here.

Key:
[1] = compound effects on lung adenocarcinoma cell viability – A549, calcein-AM fluorescence, 48 h, basal, profiling panel (AID 1162); settings: higher = more signal; also: test concentration not given here
[2] = compound effects on differentiated 3T3-L1 adipocyte viability – cell-based, 3T3-L1 adipocytes, calcein-AM fluorescence, 48 h, basal, profiling panel (AID 1163); settings: 3T3-L1 adipocytes viability, higher = more signal; also: test concentration not given here
[3] = compound effects on hepatocellular carcinoma cell viability – HepG2, calcein-AM fluorescence, 48 h, basal, profiling panel (AID 1164); settings: higher = more signal; also: test concentration not given here
[4] = compound effects on multiple myeloma cell viability – MM1S, calcein-AM fluorescence, 48 h, basal, profiling panel (AID 1165); settings: higher = more signal;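 also: viability of MM1S multiple myeloma cells under basal unstimulated conditions; test concentration not given here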
[5] = calcein-AM signal in unstimulated myeloma cells – cell-based, calcein-AM fluorescence, 48 h, PK04 Diversity Set, profiling panel (AID 1166); settings: higher = more signal; RPMI8226 myeloma viability, calcein-AM fluorescence, 48 h unless noted;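 also: cells grown under basal conditions without added stimulus; test concentration not given here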
[6] = JC-1 mitochondrial signal, unstimulated HepG2 cells – cell-based, JC-1 fluorescence, 24 h, 100 nL compound, profiling panel (AID 1167); settings: HepG2 mitochondrial potential, higher = more signal; also: test concentration not given here
[7] = JC-1 mitochondrial signal, unstimulated adipocytes – cell-based, JC-1 fluorescence, 3T3-L1 adipocytes, 24 h, 100 nL compound, profiling panel (AID 1168); settings: JC-1 mitochondrial fluorescence; higher = more signal, called active from +8 up or from −8 down unless noted; also: test concentration not given here
[8] = JC-1 mitochondrial signal, unstimulated myeloma cells – cell-based, JC-1 fluorescence, RPMI8226, 24 h, 100 nL compound, profiling panel (AID 1169); settings: higher = more signal; RPMI8226 myeloma, JC-1 mitochondrial potential fluorescence, 24 h unless noted; also: test concentration not given here
[9] = JC-1 mitochondrial signal, unstimulated MM1S myeloma – cell-based, JC-1 fluorescence, 24 h, 100 nL compound, profiling panel (AID 1170); settings: MM1S mitochondrial potential, higher = more signal; also: test concentration not given here
[10] = resazurin metabolic signal in A549 cells – cell-based, resazurin fluorescence, 24 h, PK04 Diversity Set, profiling panel (AID 1171); settings: A549 viability; higher = more signal, called active from +8 up or from −8 down unless noted; also: test concentration not given here
[11] = resazurin metabolic signal in HepG2 cells – cell-based, resazurin fluorescence, 24 h, PK04 Diversity Set, profiling panel (AID 1172); settings: HepG2 viability, higher = more signal; also: test concentration not given here
[12] = budding yeast growth changes without added modifier – OD600, strain BY4716, 24 h, basal condition, primary screen (AID 1173); settings: S. cerevisiae BY4716 growth, OD600, 24 h; higher = more signal, called active from +8 up or from −8 down unless noted
[13] = viability profiling in MM1S myeloma cells – cell-based, resazurin fluorescence, basal, 24 h, PK04 Diversity Set, profiling panel (AID 1174); settings: higher = more signal, called active from +8 up or from −8 down unless noted; also: test concentration not given here
[14] = molecular target: Dihydroorotate dehydrogenase (quinone), mitochondrial (Plasmodium falciparum (isolate 3D7)) (UniProt Q08210); assay: inhibition of P. falciparum DHODH – biochemical, C-terminal His tag, absorbance 600 nm, primary screen (AID 1175); settings: PfDHODH enzyme, DCIP absorbance 600 nm; higher = more signal, called active from +8 up or from −8 down unless noted;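 also: recombinant parasite enzyme with a five histidine tag at its C terminus; test concentration not given here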
[15] = inhibition of PAO1 biofilm formation – strain PAO1, LB-PBS medium, absorbance 600 nm, primary screen (AID 1176); also: test concentration not given here; settings: P. aeruginosa PAO1 growth/biofilm, A600, 12 h; higher = more signal
[16] = growth modulation of vineyard yeast isolate – strain RM11-1a, OD600, basal, 24 h, primary screen (AID 1177);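 also: cultures grown under basal conditions with no added stressor; test concentration not given here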; settings: S. cerevisiae RM11-1a growth, OD600, 24 h; higher = more signal, called active from +8 up or from −8 down unless noted
[17] = growth of efflux-deficient E. coli DRC39 – strain DRC39, OD650, 24 h, E. coli filamentation inducers, primary screen (AID 1178);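 also: growth measured as culture turbidity by optical density at 650 nm; test concentration not given here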; settings: E. coli DRC39 acrAB; higher = more signal, called active from +8 up or from −8 down unless noted
[18] = growth of efflux-deficient E. coli DRC39 – strain DRC39, OD650, 48 h, E. coli filamentation inducers, primary screen (AID 1179);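 also: screen aims at cell division blockers that make cells filament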; settings: E. coli DRC39 delta-acrAB growth, higher = more signal, called active from +8 up or from −8 down unless noted
[19] = viability profiling in RPMI8226 myeloma cells – cell-based, resazurin fluorescence, basal, 24 h, PK04 Diversity Set, profiling panel (AID 1180); settings: higher = more signal; RPMI8226 viability, resazurin fluorescence, 24 h unless noted;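 also: RPMI8826 multiple myeloma cell line at 5000 cells per well; test concentration not given here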
[20] = molecular target: E3 ubiquitin-protein ligase XIAP (Homo sapiens) (UniProt P98170); assay: small molecules binding XIAP protein – biophysical, small-molecule microarray, fluorescence 635 nm, primary screen (AID 1181); settings: higher = more signal;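 also: score merges 667 nm emission and signal to noise over triplicate slides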
E3 ubiquitin-protein ligase XIAP (Homo sapiens), sequence (P98170 whole entry, looked up): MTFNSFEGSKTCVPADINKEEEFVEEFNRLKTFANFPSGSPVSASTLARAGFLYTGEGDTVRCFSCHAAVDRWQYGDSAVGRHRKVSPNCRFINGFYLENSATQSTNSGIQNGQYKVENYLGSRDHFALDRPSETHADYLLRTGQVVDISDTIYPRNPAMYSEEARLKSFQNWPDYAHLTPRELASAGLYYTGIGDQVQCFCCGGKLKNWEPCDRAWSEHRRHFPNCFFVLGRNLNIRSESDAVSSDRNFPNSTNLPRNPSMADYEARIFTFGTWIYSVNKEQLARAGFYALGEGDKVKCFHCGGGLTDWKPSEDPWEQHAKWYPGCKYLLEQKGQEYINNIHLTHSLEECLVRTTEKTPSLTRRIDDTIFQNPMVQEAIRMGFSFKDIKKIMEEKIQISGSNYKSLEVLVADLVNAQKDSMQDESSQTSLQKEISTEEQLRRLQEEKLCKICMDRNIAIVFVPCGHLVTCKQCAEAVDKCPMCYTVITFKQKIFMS

Dihydroorotate dehydrogenase (quinone), mitochondrial (Plasmodium falciparum (isolate 3D7)), sequence (Q08210 whole entry, looked up): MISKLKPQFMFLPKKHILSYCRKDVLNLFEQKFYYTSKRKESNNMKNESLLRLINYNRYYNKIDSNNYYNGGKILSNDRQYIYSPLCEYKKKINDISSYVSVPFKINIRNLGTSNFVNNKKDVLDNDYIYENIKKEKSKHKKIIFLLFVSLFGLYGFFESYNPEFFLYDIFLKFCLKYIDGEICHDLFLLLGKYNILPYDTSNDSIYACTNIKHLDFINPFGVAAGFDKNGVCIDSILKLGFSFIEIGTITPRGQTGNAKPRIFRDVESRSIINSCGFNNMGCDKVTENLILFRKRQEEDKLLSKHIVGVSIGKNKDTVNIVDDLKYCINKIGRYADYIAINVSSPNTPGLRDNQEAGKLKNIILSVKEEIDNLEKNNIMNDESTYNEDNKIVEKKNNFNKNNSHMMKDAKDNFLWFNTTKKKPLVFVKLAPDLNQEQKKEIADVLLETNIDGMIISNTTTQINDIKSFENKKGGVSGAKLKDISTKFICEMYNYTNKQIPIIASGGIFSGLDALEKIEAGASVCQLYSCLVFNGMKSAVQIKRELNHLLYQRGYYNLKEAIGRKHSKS

Structure (SMILES) | z-score [1] | z-score [2] | z-score [3] | z-score [4] | z-score [5] | z-score [6] | z-score [7] | z-score [8] | z-score [9] | z-score [10] | z-score [11] | z-score [12] | z-score [13] | composite z-score [14] | z-score [15] | z-score [16] | z-score [17] | z-score [18] | z-score [19] | composite z-score [20]
CCCC[C@@H]1C[C@H]1[C@@H](NP(=O)(c1ccccc1)c1ccccc1)c1ccc(Cl)cc1 | -0.656 | -1.31 | -0.868 | -2.05 | -4.62 | -1.35 | -0.729 (inactive) | -0.861 | -1.11 | 2.22 (inactive) | 1.46 | -1.14 (inactive) | 0.105 (inactive) | -0.717 (inactive) | 0.122 (inactive) | -0.357 (inactive) | -0.429 (inactive) | -0.363 (inactive) | -0.0326 | 0.0077
C[C@@H]1OC=C2[C@@H](O)[C@H]3O[C@H]3C(=O)[C@]23[C@H]1[C@H]1C2=C([C@@H](O)[C@H]4O[C@H]4C2=O)[C@@H]3O[C@@H]1C | 0.304 | 0.441 | 0.0428 | -0.297 | -0.594 | -0.888 | -0.3 (inactive) | 0.0604 | 0.144 | 0.703 (inactive) | 0.216 | 0.243 (inactive) | 0.103 (inactive) | -0.0198 (inactive) | 0.0251 (inactive) | -0.541 (inactive) | -0.03 (inactive) | -0.0416 (inactive) | 0.864 | -0.135
CCOC(=O)[C@H]1CC=C2C(=O)Oc3ccc(Br)cc3[C@@H]21 | -2.46 | -0.556 | -2.35 | -2.9 | -3.93 | 1.36 | 0.599 (inactive) | 0.407 | 0.132 | 0.234 (inactive) | 0.328 | -17 (active) | -0.595 (inactive) | -0.89 (inactive) | 0.477 (inactive) | -14 (active) | -0.936 (inactive) | -0.568 (inactive) | -0.0544 | 0.355
C=C(CC1(CNP(=O)(c2ccccc2)c2ccccc2)CC1)c1ccccc1 | -1.21 | -0.457 | -1.36 | -0.159 | -0.614 | -1.41 | -0.531 (inactive) | 0.29 | -0.987 | 0.344 (inactive) | -0.101 | 0.736 (inactive) | -0.342 (inactive) | 0.271 (inactive) | 0.0944 (inactive) | 0.389 (inactive) | -0.174 (inactive) | 0.249 (inactive) | -0.34 | -0.177
C[C@H]1O[C@H]2C3=C(C(=O)[C@@H]4O[C@@H]4[C@@H]3O)[C@@H]1[C@@H]1[C@@H](C)OC=C3[C@@H](O)[C@H]4O[C@H]4C(=O)[C@]312 | 0.767 | 0.439 | 0.0608 | -1.54 | -0.168 | -0.407 | 0.407 (inactive) | 0.692 | -0.996 | -0.831 (inactive) | -0.85 | -0.92 (inactive) | -1.92 (inactive) | -1.59 (inactive) | 0.629 (inactive) | -0.839 (inactive) | 0.215 (inactive) | -0.115 (inactive) | -0.416 | -0.136
OCc1ccc(C2=CC(C3CC3)N(Cc3sc4ccccc4c3Cl)CC2)cc1 (stereo not given) | -1.09 | 0.656 | -0.328 | -3.17 | -3.29 | 0.353 | 0.501 (inactive) | -0.913 | -0.434 | -0.497 (inactive) | -0.0351 | -4.2 (inactive) | -1.43 (inactive) | -1.3 (inactive) | -0.411 (inactive) | 1.76 (inactive) | -1.71 (inactive) | -1.33 (inactive) | -1.37 | 0.539
COC(=O)[C@@]1(Cc2ccc(F)cc2)[C@H]2c3cc(C(=O)N(C)C)[nH]c3C[C@H]2CN1C(=O)c1ccccc1 | -0.632 | -0.597 | 0.337 | 0.334 | -0.425 [setting not given] | 0.174 | 0.0376 [setting not given] (inactive) | -0.101 [setting not given] | -0.872 | -0.868 [setting not given] (inactive) | -1.3 | 1.11 [setting not given] (inactive) | -0.811 [setting not given] (inactive) | 0.25 [setting not given] (inactive) | 0.191 (inactive) | 1.09 [setting not given] (inactive) | -0.119 [setting not given] (inactive) | 0.169 [E. coli growth] (inactive) | -0.487 [setting not given] | 0.0546
c1ccc(-c2cc3c(nc2-c2ccccc2)CCNC3)cc1 | 0.765 | -0.106 | 0.246 | 0.195 | 0.145 | 0.506 | -0.239 (inactive) | 0.179 | -0.0254 | 0.983 (inactive) | 0.469 | -0.0743 (inactive) | 0.526 (inactive) | 1.07 (inactive) | -0.0933 (inactive) | 1.36 (inactive) | 0.306 (inactive) | -0.29 (inactive) | 0.938 | -0.0344
